Measurements published in PubChem BioAssay AID1159580 (chemical genetic matrix, 2015).
Values joined by “and” are separate entries in the source; they are usually repeats but may differ in a detail not shown here. Identical values can stand only once. About 2,000 (36%) of roughly 5,500 compounds were called active. Another 18% or so got no clear call; they are omitted. Rule as the data show it: active = normalized growth mostly below about 0.91 (no sharp cut-off); inconclusive = no clear call, values can overlap the other calls; inactive = mostly above about 0.92. This is one part of the list.

Assay: chemical genetic growth profiling, strain panel (AID 1159580);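 also: tested at 20 µM; growth read once vehicle control cultures reached saturation at 30 °C; 1 = growth at the plate median or of vehicle wells; lower values mean less growth of the strain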
Conditions: growth OD
[1] = S. cerevisiae deletion strains, locus YHR030C, strain SLT2, stronger effect = lower value
[2] = S. cerevisiae deletion strains, locus YHR079C, strain IRE1, stronger effect = lower value
[3] = S. cerevisiae deletion strains, locus YJL095W, strain BCK1, stronger effect = lower value
[4] = S. cerevisiae deletion strains, locus YJR066W, strain TOR1, stronger effect = lower value
[5] = S. cerevisiae deletion strains, locus YLR113W, strain HOG1, stronger effect = lower value
[6] = S. cerevisiae deletion strains, locus YNL183C, strain NPR1, stronger effect = lower value
[7] = S. cerevisiae deletion strains, locus YOR231W, strain MKK1, stronger effect = lower value
[8] = S. cerevisiae deletion strains, locus YPL256C, strain CLN2, stronger effect = lower value

Measured: normalized growth

COc1ccc2oc(-c3ccccc3)c(OC)c(=O)c2c1
active: S. cerevisiae deletion strains, locus YAL013W, strain DEP1, stronger effect = lower value 0.903 | S. cerevisiae deletion strains, locus YCL029C, strain bik1, stronger effect = lower value 0.906 | S. cerevisiae deletion strains, locus YDL035C, strain GPR1, stronger effect = lower value 0.846 | S. cerevisiae deletion strains, locus YDL074C, strain BRE1, stronger effect = lower value 0.71 | S. cerevisiae deletion strains, locus YDL101C, strain DUN1, stronger effect = lower value 0.888 | S. cerevisiae deletion strains, locus YDL134C, strain PPH21, stronger effect = lower value 0.828 | S. cerevisiae deletion strains, locus YDL192W, strain arf1, stronger effect = lower value 0.858 | S. cerevisiae deletion strains, locus YDR101C, strain arx1, stronger effect = lower value 0.887 | S. cerevisiae deletion strains, locus YDR162C, strain NBP2, stronger effect = lower value 0.719 | S. cerevisiae deletion strains, locus YDR318W, strain mcm21, stronger effect = lower value 0.808 | S. cerevisiae deletion strains, locus YDR388W, stronger effect = lower value 0.892 | S. cerevisiae deletion strains, locus YDR502C, strain sam2, stronger effect = lower value 0.867 | S. cerevisiae deletion strains, locus YER110C, stronger effect = lower value 0.861 | S. cerevisiae deletion strains, locus YER167W, strain BCK2, stronger effect = lower value 0.801 | S. cerevisiae deletion strains, locus YGL086W, strain mad1, stronger effect = lower value 0.882 | S. cerevisiae deletion strains, locus YGL248W, strain PDE1, stronger effect = lower value 0.814 | S. cerevisiae deletion strains, locus YGR078C, strain PAC10, stronger effect = lower value 0.748 | S. cerevisiae deletion strains, locus YGR135W, strain pre9, stronger effect = lower value 0.784 | S. cerevisiae deletion strains, locus YGR229C, strain SMI1, stronger effect = lower value 0.58 | S. cerevisiae deletion strains, locus YGR252W, strain gcn5, stronger effect = lower value 0.68 | S. cerevisiae deletion strains, locus YHR079C, strain IRE1 (second series), stronger effect = lower value 0.828 | S. cerevisiae deletion strains, locus YHR129C, strain ARP1, stronger effect = lower value 0.874 | S. cerevisiae deletion strains, locus YHR200W, strain rpn10, stronger effect = lower value 0.897 | S. cerevisiae deletion strains, locus YIR030C, strain dcg1, stronger effect = lower value 0.879 | S. cerevisiae deletion strains, locus YJL168C, strain set2, stronger effect = lower value 0.912 | S. cerevisiae deletion strains, locus YJL187C, strain SWE1 (second series), stronger effect = lower value 0.855 | S. cerevisiae deletion strains, locus YJR075W, strain HOC1, stronger effect = lower value 0.844 | S. cerevisiae deletion strains, locus YKL009W, strain mrt4, stronger effect = lower value 0.877 | S. cerevisiae deletion strains, locus YKR001C, strain vps1, stronger effect = lower value 0.764 | S. cerevisiae deletion strains, locus YLR058C, strain SHM2, stronger effect = lower value 0.88 | S. cerevisiae deletion strains, locus YLR268W, strain sec22, stronger effect = lower value 0.807 | S. cerevisiae deletion strains, locus YLR330W, strain CHS5, stronger effect = lower value 0.899 | S. cerevisiae deletion strains, locus YLR342W, strain FKS1 (second series), stronger effect = lower value 0.69 | S. cerevisiae deletion strains, locus YLR418C, strain cdc73, stronger effect = lower value 0.592 | S. cerevisiae deletion strains, locus YML016C, strain PPZ1, stronger effect = lower value 0.919 | S. cerevisiae deletion strains, locus YML032C, strain rad52, stronger effect = lower value 0.53 | S. cerevisiae deletion strains, locus YML124C, strain tub3, stronger effect = lower value 0.924 | S. cerevisiae deletion strains, locus YMR078C, strain ctf18, stronger effect = lower value 0.805 | S. cerevisiae deletion strains, locus YMR223W, strain ubp8, stronger effect = lower value 0.83 | S. cerevisiae deletion strains, locus YMR263W, strain SAP30, stronger effect = lower value 0.838 | S. cerevisiae deletion strains, locus YNL067W, strain RPL9B, stronger effect = lower value 0.837 | S. cerevisiae deletion strains, locus YNL233W, strain BNI4, stronger effect = lower value 0.78 | S. cerevisiae deletion strains, locus YNL271C, strain bni1, stronger effect = lower value 0.916 | S. cerevisiae deletion strains, locus YNL298W, strain CLA4, stronger effect = lower value 0.884 | S. cerevisiae deletion strains, locus YNL307C, strain MCK1, stronger effect = lower value 0.29 | S. cerevisiae deletion strains, locus YNR052C, strain pop2, stronger effect = lower value 0.899 | S. cerevisiae deletion strains, locus YOL006C, strain TOP1, stronger effect = lower value 0.359 | S. cerevisiae deletion strains, locus YOL147C, strain pex11, stronger effect = lower value 0.854 | S. cerevisiae deletion strains, locus YOR144C, strain elg1, stronger effect = lower value 0.92 | S. cerevisiae deletion strains, locus YOR184W, strain ser1, stronger effect = lower value 0.684 | S. cerevisiae deletion strains, locus YOR316C, strain cot1, stronger effect = lower value 0.916 | S. cerevisiae deletion strains, locus YPR119W, strain clb2, stronger effect = lower value 0.919 | S. cerevisiae deletion strains, locus YPR163C, strain tif3, stronger effect = lower value 0.634 | S. cerevisiae deletion strains, locus YPR167C, strain met16, stronger effect = lower value 0.916 | S. cerevisiae deletion strains, strain wtn01, stronger effect = lower value 0.832 | S. cerevisiae strains, strain wild type, stronger effect = lower value 0.895
inactive: S. cerevisiae deletion strains, locus YBR021W, strain FUR4, stronger effect = lower value 0.925 | S. cerevisiae deletion strains, locus YBR229C, strain ROT2, stronger effect = lower value 0.929 | S. cerevisiae deletion strains, locus YDL185W, strain tfp1, stronger effect = lower value 0.923 | S. cerevisiae deletion strains, locus YDR150W, strain NUM1, stronger effect = lower value 0.944 | S. cerevisiae deletion strains, locus YEL061C, strain CIN8, stronger effect = lower value 0.938 | S. cerevisiae deletion strains, locus YER155C, strain BEM2, stronger effect = lower value 0.926 | S. cerevisiae deletion strains, locus YGL078C, strain dbp3, stronger effect = lower value 0.956 | [2] 0.926 | S. cerevisiae deletion strains, locus YHR094C, strain hxt1, stronger effect = lower value 0.936 | S. cerevisiae deletion strains, locus YIL066C, strain RNR3, stronger effect = lower value 0.882 | S. cerevisiae deletion strains, locus YIL073C, strain SPO22, stronger effect = lower value 0.803 | S. cerevisiae deletion strains, locus YIL125W, strain kgd1, stronger effect = lower value 0.956 | S. cerevisiae deletion strains, locus YJL134W, strain LCB3, stronger effect = lower value 0.946 | S. cerevisiae deletion strains, locus YJR043C, strain POL32, stronger effect = lower value 0.863 | [4] 0.867 | S. cerevisiae deletion strains, locus YKL068W, stronger effect = lower value 0.96 | S. cerevisiae deletion strains, locus YKL085W, strain MDH1 (second series), stronger effect = lower value 0.945 | S. cerevisiae deletion strains, locus YKL085W, strain MDH1, stronger effect = lower value 0.945 | S. cerevisiae deletion strains, locus YKL190W, strain CNB1, stronger effect = lower value 0.922 | S. cerevisiae deletion strains, locus YLR039C, strain RIC1, stronger effect = lower value 0.778 | S. cerevisiae deletion strains, locus YLR102C, strain apc9, stronger effect = lower value 0.93 | [5] 0.937 | S. cerevisiae deletion strains, locus YLR262C, strain YPT6, stronger effect = lower value 0.801 | S. cerevisiae deletion strains, locus YLR371W, strain rom2, stronger effect = lower value 0.932 | S. cerevisiae deletion strains, locus YMR307W, strain GAS1, stronger effect = lower value 0.652 | S. cerevisiae deletion strains, locus YNL128W, strain TEP1, stronger effect = lower value 0.942 | S. cerevisiae deletion strains, locus YNL153C, strain GIM3, stronger effect = lower value 0.891 | [6] 0.88 | S. cerevisiae deletion strains, locus YNL250W, strain rad50, stronger effect = lower value 0.9 | S. cerevisiae deletion strains, locus YNL322C, strain KRE1, stronger effect = lower value 0.947 | S. cerevisiae deletion strains, locus YOL012C, strain htz1 0.77 | S. cerevisiae deletion strains, locus YOR061W, strain CKA2, stronger effect = lower value 0.937 | S. cerevisiae deletion strains, locus YOR069W, strain VPS5, stronger effect = lower value 0.979 | S. cerevisiae deletion strains, locus YOR136W, strain idh2, stronger effect = lower value 0.922 | [7] 0.918 | S. cerevisiae deletion strains, locus YPL055C, strain LGE1, stronger effect = lower value 0.767 | S. cerevisiae deletion strains, locus YPL241C, strain CIN2, stronger effect = lower value 0.959 | [8] 0.939 | S. cerevisiae deletion strains, locus YPR141C, strain kar3, stronger effect = lower value 0.944
0.426 (active) and 0.93 (inactive): [3]
0.674 (active) and 0.934 (inactive): [1]

COc1ccc(-c2oc3ccccc3c(=O)c2OC)cc1
inactive: [1] 0.882 | [2] 0.897 | [3] 0.909 | [4] 0.829 | [5] 0.934 | [6] 0.836 | [7] 0.901 | [8] 0.894
